# VACV Venus inh: inhibitors of vaccinia virus (Venus reporter); Vaccinia virus Venus reporter expression, fluorescence; Potency, µM (highest dose often 36.5 µM), without a hit: at the highest dose activity change, negative = inhibition, hits mostly inhibitors; AID 720580; 330,000 compounds, 0.46% hits; calls by dose curve; tested in A549 cells; note: nearly all actives have a fitted effect of over 30% in size
# HCV inhibitor: blocks hepatitis C virus; Huh7.5.1 HCVcc-Cre infection, luciferase reporter, 44 h; Potency, µM (doses to about 41.8 µM), for inactives: top-dose activity change, negative = inhibition, hits mostly inhibitors; 340,000 compounds, 3.4% hits; active = well fitted inhibition curve with a large enough effect; inconclusive = small, poorly fitted or top-dose-only effect, or another doubt; inactive = no such curve, though single readings can be large or run the other way
#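 Cells (1,000/well) were plated 4 h before compound, then infected with HCVcc-Cre virus (~0.5 moi). After 44 h further culture, infection was read as luciferase luminescence following a 15 min substrate incubation at room temperature.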
# VACV mCherry inh: vaccinia inhibition (mCherry reporter) | 310,000 compounds, 0.63% hits | Vaccinia virus mCherry reporter infection, fluorescence | AID 720579 | Potency, µM (highest dose often 36.5 µM), without a hit: top-dose activity change, negative = inhibition, hits mostly inhibitors; calls by dose curve; tested in A549 cells; note: nearly all actives have a fitted effect of over 35% in size
# * hit, by the source's call; i = inactive; ? = inconclusive; · = no result shown. Sampled rows, rich in hits. Any-hit rate of the full collection: about 3.3%. % is set by controls: 0 for no effect and ±100 for the full control effect; potency is the fitted concentration of half-maximal effect.
SMILES,VACV Venus inh,HCV inhibitor,VACV mCherry inh
CCOc1ccc2[nH]c3c(NCCCOC)ncnc3c2c1,·,-24%,·
COc1ccc(-n2ncc3c2CC(C)(C)CC3NC(=O)c2ccoc2C)cc1 (stereo not drawn),-8%,?,-14%
CC(c1ccccc1)n1c(-c2ccccc2)n[nH]c1=S (stereo not drawn),-12%,·,24%
C[C@H](CO)N1C[C@H](C)[C@@H](CN(C)Cc2ccc(-c3ccccc3)cc2)Oc2c(NC(=O)Cc3ccccc3)cccc2C1=O,?,?,-12%
COCc1nnc(NC(=O)C2CC(=O)N(C3CCCC3)C2)s1 (stereo not drawn),16%,12%,i
CCCc1nc2ccccc2c(C(=O)OCC(=O)Nc2ccc(S(=O)(=O)N3CCOCC3)cc2)c1CC,·,8.9µM*,·
CC(CC(=O)N1CCN(c2cccc(Cl)c2)CC1)S(=O)(=O)c1ccc2c(c1)NC(=O)CO2 (stereo not drawn),·,6.3µM*,·
COc1ccccc1NC(=O)CSc1nnc(Cc2cccs2)n1C,-9%,2%,-14%
CCOC(=O)[C@]12CCC=C1N(Cc1ccc(Cl)cc1Cl)C(=O)[C@H](CC(=O)N1CCCCC1)C2,-10%,·,-3%
Cc1ccc(SCCCCN2CCNCC2)cc1,·,11µM*,·
CC(=O)Oc1ccc(C(=O)COC(=O)CNC(=O)COc2ccccc2C)cc1,-16%,·,7%
